Results reported in PubChem BioAssay (EPA / NIEHS).
Several values for one entry are separate records, joined by “and”; a condition that tells them apart may be missing. Equal values may be shown once. Activity calls are given as the source filed them. How the source made its calls: active means hit-call score of the fitted dose curve at least 0.9, where 1 is the maximum; inactive means score below 0.9.

The compounds below were run on urokinase plasminogen activator (uPA), PLAU (gene 5328) (assay: BSK_KF3CT_uPA: BioMAP Diversity Plus: KF3CT Assay for urokinase plasminogen activator (uPA) Biomarker Activity (AID 2283075)). Details: primary human keratinocytes with fibroblasts; actives raise or lower the signal.
Protocol: BSK_KF3CT is a cell-based, multiplexed-readout assay that uses keratinocytes and foreskin fibroblasts, a human skin primary cell co-culture, with measurements taken at 24 hours after chemical dosing in a 96-well plate.BSK_KF3CTA is an assay component measured in the BSK_KF3CT assay. It measures uPA antibody related to regulation of gene expression using ELISA technology.Data from the assay component BSK_KF3CTA was analyzed into 1 assay endpoint. This assay endpoint, BSK_KF3CTA, was analyzed with bidirectional fitting relative to DMSO as the negative control and baseline of activity. Using a type of binding reporter, gain or loss-of-signal activity can be used to understand changes in the signaling as they relate to the gene PLAU. Furthermore, this assay endpoint can be referred to as a primary readout, because this assay has produced multiple assay endpoints where this one serves a signaling function. To generalize the intended target to other relatable targets, this assay endpoint is annotated to the protease intended target family, where the subfamily is serine protease.
The levels of cell surface (or secreted, indicated by the prefix "s") biomarker endpoints were measured by ELISA. Overt cytotoxicity to cells in confluent adherent cultures (all systems other than the BT system) was assessed by measuring total protein levels using sulforhodamine B (SRB) staining in parallel cultures at the time of biomarker measurements, indicated as SRB endpoints. For proliferation assays for adherent cell types, individual cell types are cultured at sub-confluence and relative cell numbers quantified by SRB staining at time points optimized for each system (48 h: 3C and CASM3C systems; 72 h: BT and HDF3CGF systems; 96 h: SAg system). SRB was performed by staining cells with 0.1% SRB after fixation with 10% TCA and reading wells at 560 nm.Viability and proliferation of PBMC (T cells) was quantified by Alamar Blue reduction for the SAg and BT systems. For PBMC viability (referred to as PBMC Cytotoxicity within the assay endpoint names), cells were plated (75,000/well in a 96-well plate) and then chemical samples added for 1 h before addition of activators, SEB and TSST-1 (20 ng/mL final concentration each). Cells were incubated for 90 h. Then, Alamar Blue (20 uL/well) (Invitrogen, Cat DAL1100) was added for 6 h, and the plates were read with a fluorescence microplate reader at 546/580 nm (excitation/emission). For PBMC proliferation, cells were plated and activated as above but incubated for only 16 h prior to addition of Alamar Blue. Plates were read after 6 h.

Structure (SMILES)	outcome	AC50
O=P(O)(O)OCCC(F)(F)C(F)(F)C(F)(F)C(F)(F)C(F)(F)C(F)(F)F	inactive	–
O=C(O)C(F)(OC(F)(F)C(F)(OC(F)(F)C(F)(F)C(F)(F)F)C(F)(F)F)C(F)(F)F (stereo not given)	inactive	–
O[Si](c1ccccc1)(c1ccccc1)c1ccccc1	inactive	–
N=C(N)C(F)(F)C(F)(F)C(F)(F)C(F)(F)C(F)(F)C(F)(F)C(F)(F)F	inactive	–
NC(=O)C(F)(F)C(F)(F)C(F)(F)C(F)(F)F	inactive	–
OCC(F)(F)C(F)(F)C(F)(F)C(F)(F)C(F)(F)C(F)F	inactive	–
CS(C)(=O)=O	inactive	–
C#C[C@]1(O)CC[C@H]2[C@@H]3CCc4cc(OC)ccc4[C@H]3CC[C@@]21C	–	9.89 µM (active)
CCCCCCOC(=O)c1ccccc1O	inactive	–
FC(F)(F)C(F)(F)C(F)(F)C(F)(F)C(F)(F)C(F)(F)CCS	inactive	–
FC(F)(F)C(F)(F)CNCC(F)(F)C(F)(F)F	inactive	–
FC1CC(F)(F)C(F)(F)C1(F)F (stereo not given)	inactive	–
O=C(O)C(F)(F)C(F)(F)C(F)(F)C(F)(F)C(F)(F)C(F)(F)C(F)(F)C(F)(F)Cl	–	47.8 µM (active) and 47.2 µM (active)
O=C(CC(=O)C(F)(F)C(F)(F)F)C(F)(F)F	inactive	–
OCC(F)(F)C(F)(F)C(F)(F)C(F)F	inactive	–
O=C(O)C(F)(OC(F)(F)C(F)(OC(F)(F)C(F)(OC(F)(F)C(F)(F)C(F)(F)F)C(F)(F)F)C(F)(F)F)C(F)(F)F (stereo not given)	inactive	–
FC(F)(Br)C(F)(F)C(F)(F)C(F)(F)C(F)(F)C(F)(F)Br	inactive	–
FC(F)(F)C(F)(F)C(F)(F)C(F)(F)C(F)(F)C(F)(F)C(F)(F)I	inactive	–
CC(=O)Nc1ccc(N=Nc2cc(C)ccc2O)cc1	inactive	–
CCc1ccc(C(c2ccc(CC)cc2)C(Cl)Cl)cc1	inactive	–

Structure (SMILES)	outcome	AC50
CCCCNc1ccccc1	inactive	–
Oc1ccc(Nc2ccccc2)cc1	inactive	–
Nc1ccc([N+](=O)[O-])cc1O	inactive	–
CCCCCCCCCCCCCCCC[N+](C)(C)Cc1ccccc1	–	2.39 µM (active)
FC(F)(F)C(F)(F)C(F)(F)C(F)(F)C(F)(F)C(F)(F)C(F)(F)C(F)(F)F	inactive	–
C=CC(F)(F)C(F)(F)C(F)(F)C(F)(F)C(F)(F)C(F)(F)C(F)(F)C(F)(F)C=C	inactive	–
OCC(F)(F)C(F)(F)C(F)(F)C(F)(F)C(F)(F)C(F)(F)F	inactive	–
C=CC/C=C/C/C=C/C/C=C/C	inactive	–
C=CC(F)(F)C(F)(F)C(F)(F)C(F)(F)C(F)(F)C(F)(F)C(F)(F)C(F)(F)F	inactive	–
O=C(O)C(F)(F)C(F)(F)F	inactive	–
O=C(O)C=C(C(F)(F)F)C(F)(F)F	inactive	–
C=CC(=O)OCC(F)(F)C(F)(F)C(F)(F)C(F)(F)C(F)(F)C(F)(F)C(F)(F)F	inactive	–
CCCCC(CC)COP(=O)(O)OCC(CC)CCCC (stereo not given)	inactive	–
CO[Si](OC)(c1ccccc1)c1ccccc1	–	28.9 µM (active)
O=C(O)C(F)(F)C(F)(F)C(F)(F)F	inactive	–
CCCCCCCOC(=O)c1ccccc1C(=O)OCCCCCCC	inactive	–
CCCCOCCOCCOC(=O)CCCCC(=O)OCCOCCOCCCC	inactive	–
O=S(=O)(OCC(F)F)C(F)(F)F	inactive	–
OCC(F)(F)C(F)(F)C(F)(F)F	inactive	–
FC(F)(F)C(F)(F)C(F)(F)CI	inactive	–
